Shiga inhibitor – blocks Shiga toxin action in Vero cells; Vero cells, Shiga toxin protein synthesis inhibition reporter; 290,000 compounds, 9.2% hits; inhibition, % at 38.7 µM; in the data active = inhibition mostly above about 28%, no sharp cut-off; inactive = mostly below about 43%; also: 0% is about no effect
Pf growth 96h – inhibits malaria parasite growth, 96 h; P. falciparum luciferase reporter growth, 96 h; AID 504834; Potency, µM (titrated, usually from 28.7 µM), without a hit: at the top dose activity change, negative = inhibition, hits mostly inhibitors; 320,000 compounds, 6.9% hits; also: potency is read from the fitted curve at half-maximal effect; % is scaled to controls: 0 for no effect and ±100 for the full control effect
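Delayed-death screen, second-generation endpoint: infected erythrocytes, 2% hematocrit, 0.05% parasitemia final; 96 hours at 37 C, 5% CO2; luciferase detection reagent; luminescence decrease equals reduced growth.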
AMA1-RON2 inh – disrupts binding of P. falciparum AMA1 to RON2. AlphaScreen AMA1-biotinylated RON2 peptide binding. Potency, µM (titrated, usually from 58.2 µM), for inactives: top-dose activity change, negative = inhibition, most hits filed as inhibitors. 360,000 compounds, 0.2% hits;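 also: potency is read from the fitted curve at half-maximal effect; 0% = vehicle wells and -100% = peptide control; nearly all actives have a fitted effect of over 45% in size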
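AMA1 (3D7) with his tag at 25 nM final met compounds first, then biotinylated RON2 peptide at 25 nM; detection used donor plus acceptor beads, 10 µg/mL apiece, read by AlphaScreen after 30 min at room temperature.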
Cycloheximide cs – counter-screen for Shiga toxin inhibitors: cycloheximide protein synthesis inhibition; 300,000 compounds, 12% hits; max response, %; cell reporter, cycloheximide protein synthesis inhibition counterscreen; in the data active = max response mostly above about 13%, no sharp cut-off; inactive = mostly below about 14%; also: read at 38.3 µM for the half of the compounds with a filed dose; 0% is about no effect
Pf growth 48h – inhibits P. falciparum growth in the first generation, 48 h. P. falciparum luciferase growth in erythrocytes, 48 h. Potency, µM (titrated, usually from 28.7 µM), without a hit: at the top dose activity change, negative = inhibition, most hits filed as inhibitors. 310,000 compounds, 5.9% hits. AID 504832; also: potency is read from the fitted curve at half-maximal effect; % is scaled to controls: 0 for no effect and ±100 for the full control effect
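Growth was read as firefly luciferase luminescence after a 48 h, 37 C, 5% CO2 exposure of compounds to reporter-bearing P. falciparum cultures (0.1% parasitemia, 2% hematocrit final) in Albumax-supplemented RPMI 1640.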
SARS PLP yeast – blocks SARS-CoV papain-like protease in a yeast assay | S. cerevisiae expressing SARS-CoV PLpro, growth rescue | Potency, µM (highest dose often 32.9 µM), without a hit: at the top dose activity, positive = growth rescue, hits mostly activators | 330,000 compounds, 0.19% hits; calls by dose curve; also: potency is read from the fitted curve at half-maximal effect; 0% is about no effect; nearly all actives have a fitted effect of over 55% in size
* = called active by the depositor; i = inactive; ? = inconclusive; . = no result shown; + = active, no number; [ ] = dose if it differs, or a comment. The list is not random: actives were taken first. Their share in the collection is about 19%. Unless noted, calls follow the shape of the dose curve; as a rule, active = well fitted curve in the direction sought with a large enough effect; inconclusive = small, poorly fitted or top-dose-only effect, or another doubt; inactive = no such curve, though single readings can be large; an effect the other way counts as inactive or inconclusive.

SMILES	Shiga inhibitor	Pf growth 96h	AMA1-RON2 inh	Cycloheximide cs	Pf growth 48h	SARS PLP yeast
COc1cc(OC)cc(C(=O)NC(=S)Nc2nc(-c3cc4ccccc4o3)cs2)c1	-7.1	78.1%	-4.8%	-1.4	30.1%	-0.3%
CCOC(=O)N1CCc2c(sc(N)c2C#N)C1	2.5	7.3%	0.0%	0.9	24.6%	-1.8%
O=C(CN1C(=O)NC2(CCCCC2)C1=O)NCc1ccc2c(c1)OCO2	14.5	9.5%	-4.7%	-6.4	-16.2%	0.4%
Cc1cccc(C)c1NC(=O)Nc1ccc(S(N)(=O)=O)cc1	-7.0	24.7%	-5.6%	-1.5	?	1.1%
CC1(C)CC(=O)C2=C(C1)O[C@@]1(c3ccsc3)Cc3cc(C#N)ccc3C2O1	i	?	.	1.5	1.51µM*	?
O=C(NCCc1ccccc1)c1cnc2sccn2c1=O	92.9*	146.0%	13.8%	43.2*	132.7%	23.2%
COc1cc(NC(=O)CN(C)S(=O)(=O)c2cccs2)cc(OC)c1	-8.1	-14.4%	2.1%	8.3	37.0%	0.0%
CC(C)CC(NC(=O)c1ccc(Cl)cc1Cl)C(=O)O (centres undefined)	-24.5	.	-13.5%	-4.0	0.8%	2.9%
COc1ccc(-c2ccc(-c3noc(C(C)C)n3)c(OC)n2)cc1	69.4	-3.0%	20.5%	39.6*	24.1%	-14.1%
CN(C)CC/C=C1\c2ccccc2COc2ccc(CC(=O)O)cc21	.	5.8%	.	.	1.0%	.
Cc1nc(-c2ccc(C(=O)Nc3ccc(F)cc3)cc2)cs1	75.2*	1.5%	-7.9%	35.3*	31.0%	0.2%
Cc1ccc(O)c(NC(=O)c2cccc(NC(=O)c3ccco3)c2)c1	57.9*	14.8%	8.7%	29.6*	27.7%	-0.9%
N#Cc1c(NC(=O)c2cc([N+](=O)[O-])ccc2N2CCOCC2)sc2c1CCCC2	+	?	-9.9%	29.9*	?	13.8%
CC(=O)NC(CC(C)C)C(=O)NC(Cc1ccccc1)C(=O)CCl (centres undefined)	.	.	12.6%	.	.	.
COc1ccc(C(=O)N2CCN(c3nc(C4CC4)nc4sc(C)c(C)c34)CC2)cc1	-12.1	-16.1%	-14.6%	-1.8	11.7µM*	-4.1%
COc1cc(OC)c2c(C)cc(=O)oc2c1C(CCN1CCOCC1)c1ccc2c(c1)OCO2 (centres undefined)	-5.0	?	-12.6%	-1.4	?	0.0%
O=C(c1ccc(OC2CCN(CCc3ccccc3)CC2)cc1)N1CCCCC1CCCO (centres undefined)	-5.6	8.4%	-1.2%	-2.9	30.6%	?
Cc1c(NC(=O)c2ccc(S(=O)(=O)N(C)c3ccccc3)cc2)c(=O)n(-c2ccccc2)n1C	-19.0	-7.3%	48.0%	-2.2	-20.8%	1.8%
CN(C)S(=O)(=O)c1cccc(CSCc2cccc(S(=O)(=O)N(C)C)c2)c1	-7.3	-6.8%	-3.1%	0.8	-4.7%	1.0%
O=C(NCc1ccccc1)C(=O)c1cn(CC(=O)N2CCOCC2)c2ccccc12	1.2	?	15.8%	6.6	7.1%	1.8%
COCCCN=CC1=C(O)CC(c2ccccc2)CC1=O (centres undefined)	15.7	-27.8%	-3.9%	2.8	18.7%	0.8%
Cc1ccc(NC(=O)CCc2ccc(C)o2)c(C)c1	15.0	45.6%	0.5%	13.2	2.9%	-4.2%
Cc1ccccc1NC(=O)Cc1nc(-c2c[nH]c(C(=O)N3CCCC3)c2)cs1	.	10.4µM*	20.6%	.	9.28µM*	6.4%
CCN(CC)CCNC(=O)c1sc2nc(-c3ccccc3)cn2c1C	13.2	?	-2.8%	-0.7	-8.7%	-2.1%
Cc1cccc(NC(=O)c2cc(Cl)sc2Cl)c1C	-13.3	92.9%	7.8%[2.32 µM]	-2.0	47.1%	13.6%
SMILES	Shiga inhibitor	Pf growth 96h	AMA1-RON2 inh	Cycloheximide cs	Pf growth 48h	SARS PLP yeast
C(#Cc1ccccc1)C[N+]1(CC#Cc2cccc3ccccc23)CCCC1	6.8	?	-1.0%	-1.8	2.62µM*	-9.2%
CCOC(=O)C1C(c2cccc([N+](=O)[O-])c2)C2C(=O)NN=C2CC1(C)O (centres undefined)	15.2	20.3%	5.4%	-4.2	5.4%	-4.0%
CN(C(=O)CN1C(=O)C2C3CC(C(Br)C3Br)C2C1=O)C1CCCCC1 (centres undefined)	-4.1	1.0%	-9.3%	-4.0	5.86µM*	-2.9%
CN(CC/C=C1/c2ccccc2CSc2ccccc21)CCCO	-4.3	13.1µM*	17.0%	-7.0	11.7µM*	8.7%
CCOC(=O)c1c(S(=O)(=O)Nc2ccc(C)c(F)c2)c(C)n(C)c1C	0.6	9.28µM*	4.7%	-0.8	12.4%	-1.6%
COc1ccccc1-c1nnc(NC(=O)C(C)C)s1	-1.4	-13.4%	8.0%	16.7	41.0%	0.1%
Cc1nn(CC(=O)Nc2nnc(C(C)C)s2)c(=O)c2ccccc12	18.7	-13.6%	2.0%	-5.7	2.4%	0.6%
O=C(Nc1ccccc1)Oc1cccc(Br)c1	28.4	22.3%	1.2%	13.5*	31.2%	-0.5%

Compound activity from PubChem.
